Screens deposited in PubChem BioAssay by National Center for Advancing Translational Sciences (NCATS).
GLS inh – inhibitors of human glutaminase (GLS); GLS enzymatic activity, qHTS titration; AID 624170; Potency, µM (series often up to 45.5 µM), actives largely listed as inhibitors; O94925; actives 0.21% (n = 410,000)
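hKGA in 45 mM KH2PO4 (pH 8.2), 0.02% Tween-20 with compound, then 1mM L-Glutamine (stock as added) plus glutamate oxidase/HRP/Amplex red coupling mix. Fluorescence read initially and after 30 min at RT; signal change reflects glutamate formation.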
BAZ2B block – inhibitors of human BAZ2B bromodomain; actives 4.4% (n = 360,000); Q9UIF8; Potency, µM (series often up to 114 µM), actives largely listed as inhibitors; AlphaScreen BAZ2B-H3K14Ac peptide displacement; AID 504333; note: nearly all actives have a fitted effect of over 60% in size
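BAZ2B 50 nM plus b-H3(5-23)K14Ac 50 nM, PBS pH 7.4/0.01% Tween-20, 30 min RT; compound added (max 110 uM), 30 min RT; streptavidin donor/Ni-chelate acceptor beads 10 ug/mL final, 20 min dark; AlphaScreen read.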
G9a block – G9a (human) methyltransferase inhibition; Q96KQ7; G9a H3K9 monomethylation, AlphaScreen, 2 h; Potency, µM (titrated, usually from 102 µM), most hits filed as inhibitors; actives 8.8% (n = 350,000); AID 504332; note: nearly all actives have a fitted effect of over 75% in size
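Signal arises when biotinylated H3K9 peptide, once monomethylated, bridges streptavidin donor and antibody-captured acceptor beads. Enzyme at 20 nM was preincubated 15 min with test compounds; peptide 500 nM and SAM 20 uM then reacted for 2 h.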
HP1b binding inh – blocks HP1-beta chromodomain binding to methylated histone tails; P83916; AlphaScreen HP1-beta / biotin-H3K9me3 peptide binding; Potency, µM (titrated, usually from 114 µM), most hits filed as inhibitors; actives 0.56% (n = 390,000); note: nearly all actives have a fitted effect of over 70% in size
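HP1-beta protein (50 nM final) preincubated 30 min at room temperature with biotinylated H3(1-18)K9me3 peptide (50 nM) in PBS pH 7.4, 0.01% Tween-20, then compound added for 30 min. AlphaScreen streptavidin donor/nickel chelate acceptor beads (10 ug/mL final), 30 min dark, luminescence read.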
JMJD2A Tudor – blocks the human JMJD2A Tudor domain | O75164 | AlphaScreen JMJD2A-Tudor / H3K4me3 peptide binding | Potency, µM (doses to about 114 µM), hits mostly inhibitors | actives 4.4% (n = 390,000) | AID 504339; note: nearly all actives have a fitted effect of over 50% in size
Large screens that a line does not name were inactive. The list is not random: actives were taken first. Their share in the collection is about 10%. Calls come from the whole dose curve; as a rule, active = well fitted curve in the direction sought with a large enough effect; inconclusive = small, poorly fitted or top-dose-only effect, or another doubt; inactive = no such curve, though single readings can be large; an effect the other way counts as inactive or inconclusive.

CCCn1c(NCc2ccccn2)nc2ccccc21	BAZ2B block 56µM, G9a block 5.6µM, JMJD2A Tudor 20µM
CN1CCN(CC(=O)N2c3ccccc3C(C)(c3ccccc3)CC2(C)C)CC1 (stereo not given)	none
COc1ccc(S(=O)(=O)N2CC(=O)Nc3ccccc32)cc1C	none
Cc1ccc(N2CC(NC(=O)c3cc4ccccc4o3)CC2=O)cc1 (stereo not given)	none
CC1Cc2ccccc2N1C(=O)COC(=O)CCc1nc2ccccc2c(=O)[nH]1 (stereo not given)	GLS inh inconclusive, JMJD2A Tudor 5.6µM
Cc1cc([N+](=O)[O-])nn1CC(=O)NCc1ccc(Cl)cc1	none
Cc1cc(/C=N/NC(=O)C(=O)NCc2ccccn2)c(C)n1-c1cccc(Br)c1	BAZ2B block 50µM, G9a block 50µM, JMJD2A Tudor inconclusive
CN1CCN(C(=O)/C(=C/c2ccc(F)cc2)c2ccsc2)CC1	G9a block 45µM
Cc1cc(Nc2ccc(Cl)cc2)n(-c2ccccc2)n1	none
COc1ccc(S(=O)(=O)N2CCCCCC2)cc1NC(=O)CC1OC(=O)c2ccccc21 (stereo not given)	none
Cc1ccc(Nc2ccc(C(F)(F)F)cc2[N+](=O)[O-])cc1	BAZ2B block inconclusive, G9a block 3.16µM, HP1b binding inh inconclusive, JMJD2A Tudor inconclusive
Cc1ccc(CNc2ccc3c(c2)nc(C)n3C)cc1	BAZ2B block inconclusive, G9a block 25µM
COc1ccc(C2Nc3ccccc3C(=O)N2Cc2cccnc2)cc1COc1ccc(NC(C)=O)cc1 (stereo not given)	JMJD2A Tudor 56.2µM (no result: GLS inh, BAZ2B block, G9a block, HP1b binding inh)
CN(C)C(=O)c1ccc2c(c1)N(CC(=O)NCc1ccc(F)cc1)C(=O)C1CCCCN21 (stereo not given)	none
CCCC(=O)N1CCC1(C)C(=O)Nc1ccc(OC(F)F)cc1 (stereo not given)	none (no result: BAZ2B block, G9a block, HP1b binding inh, JMJD2A Tudor)
CC(OC(=O)c1ccc(F)c(S(=O)(=O)N2CCOCC2)c1)C(=O)NC1CCCC1 (stereo not given)	G9a block inconclusive
CCn1c(SCC(N)=O)nc2sc3c(c2c1=O)CCN(C)C3	G9a block 56.2µM
CCOC(=O)C1(C(=O)OCC)NC(=O)CC1CC(C)C (stereo not given)	none (no result: BAZ2B block, G9a block)
Cc1ccc(NC2=C(c3ccc(C(F)(F)F)cc3)C(=O)c3ccccc32)cc1C	BAZ2B block 56µM, G9a block 2.8µM, JMJD2A Tudor 56µM
CCOC(=O)c1c[nH]n(-c2ccc(C)cc2)c1=O	G9a block 50µM
Cc1ccc(S(=O)(=O)N2CCCCC2)cc1C(=O)Nc1ccc(S(=O)(=O)Nc2ncccn2)cc1	BAZ2B block inconclusive, G9a block 50.1µM
Cn1c(SCc2n[nH]c(=S)n2-c2ccccc2)nnc1-c1ccccc1	G9a block 8.9µM, JMJD2A Tudor 18µM
COc1ccccc1OC(C)C(=O)Nc1ccc(-c2nc3ccccc3s2)cc1 (stereo not given)	none
Cc1cccc(NC(=O)CSCC(=O)N(CCC(C)C)c2c(N)n(Cc3ccccc3)c(=O)[nH]c2=O)c1	G9a block 40µM
CC(=O)C1=C(C)NC(SCC(=O)c2ccc(Cl)cc2)=C(C#N)C1c1ccco1 (stereo not given)	G9a block inconclusive
COc1ccc(N=Nc2n(C)c3ccccc3[n+]2C)cc1	BAZ2B block 40µM (no result: GLS inh, G9a block, HP1b binding inh, JMJD2A Tudor)
CCOc1ccc(CCNC(=O)CCCn2nc(C)c3sc4ccccc4c3c2=O)cc1	none
Cc1ccc(OCC(=O)N(Cc2ccco2)Cc2ccco2)cc1C	G9a block inconclusive, JMJD2A Tudor inconclusive
S=c1[nH]c(-c2ccccc2)cn1/N=C/c1cccnc1	G9a block 2.5µM, JMJD2A Tudor 0.79µM
COc1cccc(/C=C2/C(=O)NN(c3ccccc3)C2=O)c1	GLS inh inconclusive, BAZ2B block inconclusive, G9a block 40µM
O=C1C(=O)N(CCc2c[nH]c3ccccc23)C(c2cccnc2)/C1=C(/O)c1ccccc1 (stereo not given)	G9a block 50.1µM (no result: GLS inh, HP1b binding inh, JMJD2A Tudor)
C[C@@H]1[C@H](C)CC[C@@]2(C(=O)O)CC[C@]3(C)C(=CC[C@H]4[C@@]5(C)CC[C@@H](O)C(C)(C)[C@@H]5CC[C@@]43C)[C@@H]12	none (no result: GLS inh, BAZ2B block, HP1b binding inh, JMJD2A Tudor)
COC(=O)c1c(C)[nH]c(C)c1-c1cccc([N+](=O)[O-])c1	BAZ2B block inconclusive, G9a block 56µM
Cc1ccc(C)n1-c1cccc(C(=O)O)c1	BAZ2B block 7.08µM, G9a block 4.47µM (no result: GLS inh, HP1b binding inh, JMJD2A Tudor)
Cc1ccc(Nc2nc(N)c([N+](=O)[O-])c(N3CCC(C)CC3)n2)cc1C	BAZ2B block 25.1µM, G9a block inconclusive, HP1b binding inh inconclusive, JMJD2A Tudor 56.2µM
CCOc1ccc(-c2nc(CN(Cc3ccccc3)C[C@@H]3CCC(=O)N3)c(C)o2)cc1	BAZ2B block inconclusive, G9a block 44.7µM
